Source: PubChem BioAssay (NCI)
Where “and” joins values, the source holds several entries; their conditions need not be identical. Equal values may be shown once. This is part of a sample that, as a whole, favours compounds with a hit. Of some 79,000 tested, about 15% had one in any assay. Unmarked numbers belong to inactive results. Calls of active or inactive are those of the source. Cut-off read from the data, not from the text of the source: active = growth inhibition above about 70%; inactive = the rest.

Columns and labels:
[1] = NCI Yeast Anticancer Drug Screen. Data for the rad50 strain (AID 155);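 note: 0% = growth of vehicle-only cultures of the same strain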; settings: S. cerevisiae rad50 strain growth inhibition; at 50.0 µM; stronger effect = higher value
Outline: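 Readout: growth inhibition relative to vehicle-treated cultures. Compound exposure was carried out in a genetically defined yeast strain deficient in DNA damage repair.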

[2] = NCI Yeast Anticancer Drug Screen. Data for the mec2-1 strain (AID 157); settings: S. cerevisiae mec2-1 strain, at 50.0 µM, stronger effect = higher value
Outline: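 Using mec2-1 yeast: add compound, measure growth, express inhibition versus vehicle-treated cultures.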

[3] = NCI Yeast Anticancer Drug Screen. Data for the sgs1 mgt1 strain (AID 161);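 note: 0% = growth of cultures given vehicle only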; settings: S. cerevisiae sgs1 mgt1 strain, at 50.0 µM, stronger effect = higher value
Outline: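 Growth of a repair-deficient yeast mutant was monitored after compound treatment and expressed as inhibition relative to vehicle-treated cultures.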

[4] = NCI Yeast Anticancer Drug Screen. Data for the cln2 rad14 strain (AID 165);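 note: 0% = growth equal to vehicle treated cultures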; settings: S. cerevisiae cln2 rad14 strain, at 50.0 µM, stronger effect = higher value
Outline: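 Yeast strain cln2 rad14, bearing defects in cell cycle control and DNA repair, serves as the test system; values reflect growth inhibition compared with vehicle.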

[5] = NCI Yeast Anticancer Drug Screen. Data for the bub3 strain (AID 167); settings: S. cerevisiae bub3 mutant strain, at 50.0 µM, stronger effect = higher value
Outline: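 Readout: yeast growth inhibition, expressed relative to vehicle-only wells. The test organism is a mutant strain from a panel with lesions in DNA repair or checkpoint genes.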

[6] = NCI Yeast Anticancer Drug Screen. Data for the mlh1 rad18 strain (AID 175); settings: S. cerevisiae mlh1 rad18 strain growth inhibition; at 50.0 µM; stronger effect = higher value
Outline: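 Steps: expose repair-defective yeast to compound; measure growth; express inhibition against vehicle-treated controls.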

| SMILES | growth inhibition [1] | growth inhibition [2] | growth inhibition [3] | growth inhibition [4] | growth inhibition [5] | growth inhibition [6] |
| --- | --- | --- | --- | --- | --- | --- |
| CC(C)CCC(=O)c1ccoc1 | -2.45% | -9.95% | -1.55% | 3.65% | 5.45% | -28.6% |
| CN(CCOC(=O)c1ccc(Br)cc1)[N+](=O)[O-] | 8.9% | 3.2% | -6.25% | 5.8% | 38.9% | 22.9% |
| O=C1/C(=C\c2ccccc2)N2CCC1CC2 | 4.2% | -18.1% | -1.65% | -70.6% | -18.1% | -20.6% |
| CN(C)C(=O)Oc1c(Cl)cccc1Cl | 28.4% | 24.4% | 5.65% | 10.5% | 36.8% | 14.1% |
| [CH3][Sn]([c]1ccccc1)[c]1ccccc1 | -4.15% | 2.5% | 2.45% | -11% | 1.2% | -21.4% |
| COc1ccc(C(=O)Cc2c(C(=O)c3ccccc3)c3ccccc3n2C(=O)c2ccccc2)cc1 | -2.45% | -18.5% | -9.5% | -57.6% | -23.4% | 5.75% |
| Cc1nccn1-c1ccc(Cl)cc1N=Cc1ccc(N(CCCl)CCCl)cc1Cl | 38.4% | 47.5% | 68.5% | 33.8% | 43% | 71.5% (active) |
| ClCCN(CCCl)c1ccc(-c2csc(Cc3ccccc3)n2)cc1 | -2% | -7.35% | -2.7% | -20% | -4.3% | -19.9% |
| CCOC(OCC)C(CC)[Se]c1ccccc1 (centres undefined) | 4.45% | -9.6% | 13.4% | 0.6% | 2.7% | -7.9% |
| C=C(C)[C@H]1CN[C@H](C(=O)O)[C@H]1CC(=O)O | -5.6% | -5% | -6.15% | -19.9% | -6.5% | 5.05% |
| CC(C)CC(NC=O)C(=O)NC(Cc1ccccc1)NC(=O)CNC(=O)C(C)NC(=O)C(N)Cc1ccc(O)cc1 (centres undefined) | -17.3% | -9.9% | -0.9% | 15.4% | -5.15% | -6.45% |
| CC(C)OC(=O)Nc1cccc(Cl)c1 | 25.9% | 1.75% | 23.9% | -3.85% | 0.3% | 4.5% |
| O=C(O)CC1NCc2cc3ccccc3nc21 (centres undefined) | 6.4% | -13.2% | -17.2% | 10% | -0.8% | 16.6% |
| O=P1(O)NP(=O)(O)NP(=O)(O)NP(=O)(O)N1 | -9.45% | 2.9% | -9.8% | -5.45% | -18.1% | -3.95% |
| CC1(C)N=C(c2ccccc2)C2(c3ccccc3)N1C2(C)C (centres undefined) | -1.8% | 11.3% | 16.8% | -0.3% | 5.6% | -18.1% |
| CCCCCCCCCCCCCCCCCC(=O)NC(CC(=O)OCCCCCC)c1ccc(N(CCCl)CCCl)cc1 (centres undefined) | -2.6% | 10.8% | 12.8% | -6.5% | -3.9% | 22.6% |
| C[N+]1(CCCl)CCc2cc([N+](=O)[O-])ccc2C1 (centres undefined) | -25.1% | -84.7% | -24.9% | -16.1% | -12.6% | -9.8% |
| CC[C@@]1(O)C(=O)OCc2c1c(Cl)c1n(c2=O)Cc2cc3ccccc3nc2-1 | -21.1% | -23.9% | -5.85% | 17.7% | -28.5% | -70% |
| C[C@]12CCC(O)CC1=CC[C@@H]1[C@@H]2CC[C@]2(C)C(O)[C@H](n3ccnc3)C[C@@H]12 (some centres undefined) | 30.1% | 33.6% | -6.05% | 25.1% | -11.7% | -13.4% |
| O=c1c2ccccc2sc2c1c(N(CCCl)CCCl)cc1ccccc12 | 39.2% | 5.5% | 20.1% | 17.5% | -5.85% | 18.8% |

| SMILES | growth inhibition [1] | growth inhibition [2] | growth inhibition [3] | growth inhibition [4] | growth inhibition [5] | growth inhibition [6] |
| --- | --- | --- | --- | --- | --- | --- |
| COc1ccc(C(N)Cc2ccccc2)cc1 (centres undefined) | 10.8% | 3.15% | 10.8% | 9.85% | 3.5% | -2.35% |
| CCC1(c2ccccc2)C(=O)N(C)C(=O)N(CCCl)C1=O (centres undefined) | 12.5% | 8.15% | -0.8% | -34.5% | 22.3% | 3.85% |
| C[N+]1(CC2CC2)C2CC(OC(=O)C(CO)c3ccccc3)CC1C1OC12 (centres undefined) | 11.1% | 23.9% | 10.7% | 9.55% | -0.6% | -33.5% |
| O=C(O)c1ccccc1.O=C(O)c1ccccc1.O=C(O)c1ccccc1.O=C(O)c1ccccc1.[Cu].[Cu] | 17.4% | -10% | 10.8% | 3.85% | 1.85% | 17.1% |
| CN(C)CCC(=O)c1ccccc1 | 3.05% and -40.5% | 0.7% and 11.3% | 5.85% and -7.35% | -0.6% and -27.6% | 4.35% and -1.8% | 4.4% and 10.6% |
| N#CC(C#N)=Cc1ccc(Cl)cc1 | 13.6% and 9.25% | -2.05% and -21.4% | 8.5% and 19.9% | 3.45% and -9.95% | -8.1% and 0.15% | 20.7% and 20.1% |
| COc1ccc(/C=C\[N+](=O)[O-])cc1OCc1ccccc1 | 7.2% | 8.35% | 22.6% | -13.6% | 7.2% | 8.05% |
| CN(C)P(N)(=S)N(C)C | -2.75% | -9.15% | -1.3% | -15.8% | -22.6% | -7.05% |
| COC(=O)C1C2CCCN2OC1(C)CO (centres undefined) | -2.6% | 12.5% | 12.4% | 2.45% | 12.9% | 2.1% |
| [F][Sn]([c]1ccc(Cl)cc1)([c]1ccc(Cl)cc1)[c]1ccc(Cl)cc1 | 98.2% (active) | 95.2% (active) | 98.5% (active) | 95.9% (active) | 96.2% (active) | 98.2% (active) |
| O=[N+]([O-])c1cc(Cl)ccc1Cl | 11.6% and 28.9% | 4.4% and -26.1% | 4.75% and -10.9% | 3.95% and -47.9% | -6.85% and -12.7% | 0.35% and -8.7% |
| COc1ccc(CCNC2(C#N)CCCCC2)cc1OC | -9.5% | -29.8% | 0.05% | 10.2% | -5.75% | -5.25% |
| C1CC[N-]CC1.C1CC[N-]CC1.C1CC[N-]CC1.C1CC[N-]CC1.[Cl][Rh][Cl] | -12.5% | 28.6% | 8.5% | -13.9% | -58% | -18.4% |
| O=[N+]([O-])c1ccc(/C=C/C=C\c2ccc(S(=O)(=O)F)cc2Cl)cc1 | 2.55% | 25.2% | 16% | 1.85% | 10.2% | 16.3% |
| CCCCC1CN1C(=N)OCC (centres undefined) | 6.65% | -0.6% | 15.4% | 59.1% | 0.9% | 29.1% |
| CC(=O)Nc1ccc(C(=O)O)cc1 | 5.05% | -1% | 0.1% | 33% | 0.15% | 1.8% |
| N.N.O=P([O-])([O-])CN(CP(=O)([O-])[O-])CP(=O)([O-])[O-].[Pt+2] | -4.25% | -9.8% | -11.1% | -12.9% | 1.15% | -23.1% |
| COc1cccc(N2C(=O)C3C(C2=O)C2(Cl)C(Cl)=C(Cl)C3(Cl)C2(Cl)Cl)c1 (centres undefined) | 58.4% | 45.2% | 53.5% | 10.1% | 19.4% | 49.8% |
| C(#Cc1ccccc1)c1ccccc1 | 29.1% | 5.25% | 20.3% | -13.6% | -11.3% | -3.6% |
